In PubChem BioAssay (NCATS):
Inconclusive results are not listed. A call without a number means that no potency is given here. The source made the active and inactive calls. The call rests on the fitted dose curve; in most records, active means well fitted curve in the direction sought with a large enough effect; inconclusive means small, poorly fitted or top-dose-only effect, or another doubt; inactive means no such curve, though single readings can be large; an effect the other way counts as inactive or inconclusive. Where a SMILES comes first, the peptide text is derived from it. [ ]: non-standard residue; d: D form. pGlu = O=C1CC[C@@H](C(=O)O)N1

What was measured:
[1] = qHTS assay to identify small molecule inhibitors of chordoma cells - UCH-2 (AID 1259356)
[2] = P-glycoprotein substrates identified in KB-8-5-11 adenocarcinoma cell line, qHTS therapeutic library screen (AID 1346987); details: outcome: dose series up to 44.5 µM unless noted; further: nearly all actives have a fitted effect of over 65% in size
In short: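 In this qHTS, P-gp-rich KB-8-5-11 cells received library compounds across a concentration range. Viability was quantified by luminescence after 72 h at 37 degree C.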
Potency means the concentration at half of the fitted maximal effect.

Compound	Potency [1]	Potency [2]
NC[C@@H]1CC[C@@H](N)[C@@H](O[C@H]2[C@H](O)[C@@H](O[C@H]3O[C@H](CO)[C@@H](O)[C@H](N)[C@H]3O)[C@H](N)C[C@@H]2N)O1	inactive	inactive
CNC(=O)C[C@@H](N)C(=O)N[C@@H](C(=O)N[C@@H]1C(=O)N2[C@@H]1SC(C)(C)[C@@H]2C(=O)O)c1ccc(O)cc1	inactive	inactive
CC[C@H]1OC(=O)[C@H](C)[C@@H](O[C@H]2C[C@@](C)(OC)[C@@H](O)[C@H](C)O2)[C@H](C)[C@@H](O[C@@H]2O[C@H](C)C[C@H](N(C)C)[C@H]2O)[C@](C)(O)C[C@@H](C)CN(C)[C@H](C)[C@@H](O)[C@]1(C)O	inactive	inactive
Cc1c(N)nc([C@H](CC(N)=O)NC[C@H](N)C(N)=O)nc1C(=O)N[C@H](C(=O)N[C@H](C)[C@@H](O)[C@H](C)C(=O)N[C@H](C(=O)NCCc1nc(-c2nc(C(=O)NCCCCN=C(N)N)cs2)cs1)[C@@H](C)O)[C@@H](O[C@@H]1O[C@@H](CO)[C@@H](O)[C@H](O)[C@@H]1O[C@H]1O[C@H](CO)[C@@H](O)[C@H](OC(N)=O)[C@@H]1O)c1cnc[nH]1	inactive	inactive
C[C@]12CC[C@@H]3c4ccc(OC(=O)c5ccccc5)cc4CC[C@H]3[C@@H]1CC[C@@H]2O	inactive	4.61 µM (active)
NCCO/C=C/[C@H](N)C(=O)O	inactive	inactive
CCC(C)[C@@H](N)C(=O)O (some centres undefined)	inactive	inactive
O=C(O[C@H]1CN2CCC1CC2)N1CCc2ccccc2[C@@H]1c1ccccc1	inactive	inactive
CN1c2c(nc(N)[nH]c2=O)NCC1CNc1ccc(C(=O)NC(CCC(=O)O)C(=O)O)cc1 (centres undefined)	inactive	inactive
NC(=O)Oc1ccc(Cc2ccccc2)cc1	inactive	inactive
CC(=O)NCCCS(=O)(=O)O	inactive	inactive
CO/N=C(\C(=O)N[C@@H]1C(=O)N2C(C(=O)[O-])=C(C[n+]3cccc4c3CCC4)CS[C@H]12)c1csc(N)n1	inactive	inactive
CCCCCCCCCCCC(=O)OC[C@@H](O)C1OC[C@H](O)[C@H]1O (some centres undefined)	inactive	inactive
O=C(OC[C@H]1O[C@@H](OC(=O)c2cc(O)c(O)c(OC(=O)c3cc(O)c(O)c(O)c3)c2)[C@H](OC(=O)c2cc(O)c(O)c(OC(=O)c3cc(O)c(O)c(O)c3)c2)[C@@H](OC(=O)c2cc(O)c(O)c(OC(=O)c3cc(O)c(O)c(O)c3)c2)[C@@H]1OC(=O)c1cc(O)c(O)c(OC(=O)c2cc(O)c(O)c(O)c2)c1)c1cc(O)c(O)c(OC(=O)c2cc(O)c(O)c(O)c2)c1	16.4 µM (active)	23.1 µM (active)
CC(CCc1ccc(O)cc1)NCC(O)c1ccc(O)cc1 (centres undefined)	inactive	inactive
CCCCCc1ccc(C)cc1O	inactive	inactive
NCCCC[C@H](N)C(=O)O	inactive	inactive
CC1(O)CCC(C(C)(C)O)CC1 (centres undefined)	inactive	inactive
NC(Cc1ccccc1)C(=O)O (centres undefined)	inactive	inactive
C#C[C@]1(O)CC[C@@H]2[C@H]3CCC4=CC(=O)CC[C@H]4[C@H]3C(=C)C[C@@]21CC	inactive	inactive
C=CCOc1ccc(CC(=O)O)cc1Cl	inactive	inactive
O=C(O)Cc1cc(I)c(Oc2ccc(O)c(I)c2)c(I)c1	inactive	inactive
O=C(OC[C@H]1O[C@](O)(COC(=O)c2cccnc2)[C@@H](OC(=O)c2cccnc2)[C@@H]1OC(=O)c1cccnc1)c1cccnc1	inactive	inactive
CCOC(=O)Cc1ccc(-c2ccccc2)cc1	inactive	inactive

Compound	Potency [1]	Potency [2]
OCCOCCOCCO	inactive	inactive
CCN(CC)CCOc1ccccc1OC	inactive	inactive
NC(=O)OCC(O)COc1ccc(Cl)cc1 (centres undefined)	inactive	inactive
CCC(Cc1c(I)cc(I)c(O)c1I)C(=O)O (centres undefined)	inactive	inactive
C=O	inactive	inactive
O=C1CCC(c2ccccc2)(C2CCN(Cc3ccccc3)CC2)C(=O)N1 (centres undefined)	inactive	inactive
O=C1c2ccccc2C(=O)C1c1ccc(F)cc1	inactive	inactive
C[N+]1(C)[C@@H]2CC(OC(=O)C(O)(c3cccs3)c3cccs3)C[C@H]1[C@@H]1O[C@@H]12 (some centres undefined)	inactive	inactive
O=C(NCCNCC(O)COc1ccc(O)cc1)N1CCOCC1 (centres undefined)	inactive	inactive
CCN(CC)C(=O)[C@]1(c2ccccc2)C[C@@H]1CN	inactive	inactive
CC1(C)S[C@@H]2[C@H](N3C(=O)C(c4ccccc4)NC3(C)C)C(=O)N2[C@H]1C(=O)O (some centres undefined)	inactive	inactive
O=P(O)(O)OC[C@H](O)CO	inactive	inactive
CC[C@@H]1/C=C(\C)C[C@H](C)C[C@H](OC)[C@H]2O[C@@](O)(C(=O)C(=O)N3CCCC[C@H]3C(=O)O[C@H](/C(C)=C/[C@@H]3CC[C@@H](Cl)[C@H](OC)C3)[C@H](C)[C@@H](O)CC1=O)[C@H](C)C[C@@H]2OC	inactive	inactive
C[C@H](O)CN(C)C	inactive	inactive
C[C@@H]1NC(=O)[C@@H](N)CNC(=O)[C@H](C2CCNC(N)=N2)NC(=O)/C(=C/NC(N)=O)NC(=O)[C@H](CNC(=O)C[C@@H](N)CCCN)NC1=O (some centres undefined)	inactive	inactive
O=C(O)C1=C(CSc2nnnn2CS(=O)(=O)O)CS[C@@H]2[C@H](NC(=O)[C@H](O)c3ccccc3)C(=O)N12	inactive	inactive
C[Se]CC[C@H](N)C(=O)O	inactive	inactive
CC1(C)[C@@H]2CC[C@@]1(C)[C@H](OC(=O)CSC#N)C2	inactive	inactive
CC[C@H](C)[C@H](NC(=O)[C@H](Cc1ccccc1)NC(=O)[C@H](C)NC(=O)[C@H](CC(=O)O)NC(=O)[C@H](CCCCN)NC(=O)[C@H](CO)NC(=O)[C@@H]1CCCN1C(=O)[C@@H]1CCC(=O)N1)C(=O)NCC(=O)N[C@@H](CC(C)C)C(=O)N[C@@H](CCSC)C(N)=O ([pGlu]PSKDAFIGLM-NH2)	inactive	inactive
O=C1c2ccccc2C(=O)C1c1ccc(Cl)cc1	inactive	inactive
CCCCCCCCCCCCCCCC(=O)OC[C@H](COP(=O)([O-])OCC[N+](C)(C)C)OC(=O)CCCCCCCCCCCCCCC	inactive	inactive
O=C1c2ccccc2CN2C(=O)c3ccccc3CN12	inactive	inactive
OC/C=C/c1ccccc1	inactive	inactive
O=C(OC1C[C@@H]2CC3C[C@H](C1)N2CC3=O)c1c[nH]c2ccccc12 (some centres undefined)	inactive	inactive

Compound	Potency [1]	Potency [2]
NS(=O)(=O)c1cc2c(cc1Cl)NC(Cc1ccccc1)NS2(=O)=O (centres undefined)	inactive	inactive
CC(C)(CO)[C@@H](O)C(=O)NCCC(=O)NCCSSCCNC(=O)CCNC(=O)[C@H](O)C(C)(C)CO	inactive	inactive
O=c1[nH]c(=O)n([C@H]2C[C@H](O)[C@@H](CO)O2)cc1/C=C/Br	inactive	inactive
Cc1cccc(Nc2ncccc2C(=O)O)c1C	inactive	inactive
O=C[C@H](O)[C@@H](O)[C@@H](O)[C@H](O)CO	inactive	inactive
CC(=O)OCC(=O)[C@@]1(O)CC[C@H]2[C@@H]3CCC4=CC(=O)CC[C@]4(C)C3=CC[C@@]21C	inactive	inactive
CC12CCC(C[N+](C)(CCC[N+](C)(C)C)C1)C2(C)C (centres undefined)	inactive	inactive
CCCCC(CC)CCC(CC(C)C)OS(=O)(=O)O (centres undefined)	inactive	inactive
CO/N=C(\C(=O)N[C@@H]1C(=O)N2C(C(=O)[O-])=C(C[n+]3ccc(N)n3CCO)CS[C@H]12)c1csc(N)n1	inactive	inactive
O=C1c2c(O)cccc2[C@H]([C@@H]2O[C@H](CO)[C@@H](O)[C@H](O)[C@H]2O)c2cc(CO)cc(O)c21	inactive	inactive
CCCCCCCCCCCCCCCCCC(=O)OCC(C)O (centres undefined)	inactive	inactive
C[Si](C)(C)O[Si](C)(C)C	inactive	inactive
CCCCC/C=C\CCC(=O)N[C@H]1[C@H](Oc2c3cc4cc2Oc2ccc(cc2Cl)[C@@H](O[C@@H]2O[C@H](CO)[C@@H](O)[C@H](O)[C@H]2NC(C)=O)[C@@H]2NC(=O)[C@H](NC(=O)[C@@H]4NC(=O)[C@H]4NC(=O)[C@@H](Cc5ccc(c(Cl)c5)O3)NC(=O)[C@H](N)c3ccc(O)c(c3)Oc3cc(O)cc4c3)c3ccc(O)c(c3)-c3c(O[C@H]4O[C@H](CO)[C@@H](O)[C@H](O)[C@@H]4O)cc(O)cc3[C@@H](C(=O)O)NC2=O)O[C@H](CO)[C@@H](O)[C@@H]1O	inactive	inactive
COC1=C(OC)C(=O)C(C/C=C(\C)CC/C=C(\C)CC/C=C(\C)CC/C=C(\C)CC/C=C(\C)CC/C=C(\C)CC/C=C(\C)CC/C=C(\C)CC/C=C(\C)CCC=C(C)C)=C(C)C1=O	inactive	inactive
CCC(Oc1ccccc1)C(=O)N[C@@H]1C(=O)N2[C@@H]1SC(C)(C)[C@@H]2C(=O)O (some centres undefined)	inactive	inactive
COc1ccc2c(=O)c(C)c(-c3ccccc3)oc2c1CN(C)C	inactive	inactive
CC(CNC(=O)c1cccnc1)NC(=O)c1cccnc1 (centres undefined)	inactive	inactive
CC(=C\c1ccccc1)/C=C1/SC(=S)N(CC(=O)O)C1=O	inactive	inactive
CO/N=C(\C(=O)N[C@@H]1C(=O)N2C(C(=O)O)=C(CSC(=O)c3ccco3)CS[C@H]12)c1csc(N)n1	inactive	inactive
CCCCCCCCCCCCCCCCCC(=O)OC[C@@H](O)[C@H]1OC[C@H](O)[C@H]1O	inactive	inactive
c1ccc2c(c1)OCC(CN1CCCCC1)O2 (centres undefined)	inactive	inactive
C=CC(C)(O)CC/C=C(\C)CCC=C(C)C (centres undefined)	inactive	inactive
CC(C)O	inactive	inactive
CN=C1C=CC(=C(c2ccc(N(C)C)cc2)c2ccc(N(C)C)cc2)C=C1	9.2 µM (active)	20.6 µM (active)
